Source: PubChem BioAssay (Tox21)
Records with an inconclusive call do not appear. Active and inactive are the calls of the source. Unless noted, calls follow the shape of the dose curve; as a rule, active = well fitted curve in the direction sought with a large enough effect in the repeat runs; inconclusive = weak or mixed curves; inactive = no such curve, though single readings can be large; an effect the other way counts as inactive or inconclusive.

Experiments:
[1] = qHTS assay to identify small molecule agonists of the hypoxia (HIF-1) signaling pathway - cell viability counter screen (AID 1224844; calls by dose curve; also: nearly all actives have a fitted effect of over 50% in size)
Method in brief: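 Cytotoxicity measured by CellTiter-Glo ATP luminescence in the wells also read for beta-lactamase signal. Cells were HRE-bla ME-180 (2,000/well, 0.5% dialyzed FBS), exposed to compounds for 17 h at 37C.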

[2] = qHTS assay to identify small molecule agonists of the hypoxia (HIF-1) signaling pathway (AID 1224846; active = well fitted activation curve with a large enough effect in the signal ratio in the repeat runs, not every such curve was filed as active; the % refers to the signal ratio)
Method in brief: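 Compounds added to ME-180 cells carrying hypoxia-response-element beta-lactamase reporter (0.5% dialyzed FBS, 5 h preplating), 17 h at 37C; agonist activity detected by CCF4-AM B/G FRET read-out.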

[3] = qHTS assay to identify small molecule agonists of H2AX - cell viability counter screen (AID 1224847; calls by dose curve; also: top concentration of the series differs between compounds; nearly all actives have a fitted effect of over 30% in size)
Method in brief: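 CHO-K1 cells plated overnight at 37C, then exposed 3 h at 37C to compounds at 15 concentrations (0.76% DMSO final). Viability by CellTiter-Glo luminescence after 30 min at room temperature.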

[4] = qHTS RealTime-Glo MT Cell Viability Assay in HepG2 cells - 24 hour (AID 1224867); also: nearly all actives have a fitted effect of over 50% in size
Method in brief: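 Luminescence read-out: viable HepG2 cells reduce a prosubstrate to a NanoLuc substrate, giving a signal proportional to live cell number. Reads taken at 0, 8, 16, 24, 32 and 40 h of compound exposure at 37 C.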

[5] = qHTS RealTime-Glo MT Cell Viability Assay in HEK293 cells - 32 hour (AID 1224868); also: top concentration of the series differs between compounds; nearly all actives have a fitted effect of over 50% in size
Method in brief: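 Nonlytic real-time viability readout: viable cells convert prosubstrate to NanoLuc substrate, giving luminescence proportional to live cell number. HEK293, 600 cells/well, compound added after 5 h, continuous culture at 37 C.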

[6] = A CellTox Green Cytotoxicity Assay to monitor cytotoxicity in HEK293 cells - 0 hour (AID 1224869); also: nearly all actives have a fitted effect of over 50% in size
Method in brief: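 Fluorescence from a DNA-binding dye excluded by viable cells was measured repeatedly in the same HEK293 wells (600 cells/well) during continuous compound exposure at 37 C. Each assay gives one read point: 0, 8, 16, 24, 32 or 40 h.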

[7] = qHTS assay to identify small molecule agonists of H2AX (AID 1224845; active = well fitted activation curve with a large enough effect in the signal ratio in the repeat runs, not every such curve was filed as active; the % refers to the signal ratio)
Method in brief: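 Wild-type CHO-K1 cells, plated overnight, exposed 3hr at 37C to 15 concentrations (0.76% DMSO final). Lysed, then HTRF anti-pH2AX (S139) cryptate and anti-H2AX-d2 antibodies, 24 hr room temperature; 665/620 nm emission read.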

[8] = qHTS assay to identify small molecule agonists of the estrogen related receptor (ERR) signaling pathway from Tox21 library (AID 1224849; calls by dose curve; also: nearly all actives have a fitted effect of over 15% in size); details: ERR reporter cell line, ONE-Glo luciferase, 18 h; at 92.4 µM (top of the series) unless noted
Method in brief: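 Luminescent agonist read-out (One-Glo, 30-minute room-temperature incubation) following 18-hour compound treatment at 37 C of the ERR cell line, which had been plated 6 hours before dosing.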

[9] = qHTS assay to identify small molecule antagonists of the estrogen related receptor (ERR) signaling pathway from Tox21 library (AID 1224848); also: nearly all actives have a fitted effect of over 50% in size; also: potency is read from the fitted curve at half-maximal effect
Method in brief: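 Compounds dissolved in DMSO are pin-transferred onto ERR reporter cells (2,000 per well) that have settled for 6 h at 37 C. Plates then incubate 18 h at 37 C before ONE-Glo luciferase reagent and a luminescence read 30 min later.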
% is scaled to controls: 0 for no effect and ±100 for the full control effect.

O=C1c2ccccc2C(=O)c2c1ccc(O)c2O
inactive: Potency [1] | outcome [2] | Potency [3] | outcome [4] | Potency [5] | Potency [6]

CCC(CC)C(=O)O
inactive: Potency [1] | Potency [7] | Potency [3] | outcome [4] | Potency [5] | Potency [6]

O=c1[nH]nc(-c2ccc([N+](=O)[O-])o2)o1
inactive: Potency [1] | Potency [3] | activity change, positive = activation [8] -20.3% | outcome [4] | Potency [5] | Potency [6]

CCC(C(=O)O)c1ccc(N2Cc3ccccc3C2=O)cc1 (centres undefined)
inactive: Potency [1] | Potency [7] | outcome [2] | Potency [3] | outcome [4] | Potency [5] | Potency [6]

CC/C=C\CCO
inactive: Potency [1] | Potency [7] | Potency [3] | Potency [9] | activity change, positive = activation [8] 0.448% | outcome [4] | Potency [5] | Potency [6]

CC(=O)CC/C=C(\C)CC/C=C(\C)CC/C=C(\C)CCC=C(C)C
inactive: Potency [1] | Potency [7] | outcome [2] | Potency [3] | outcome [4] | Potency [5] | Potency [6]

Cc1c(Cl)cccc1[N+](=O)[O-]
inactive: Potency [1] | Potency [7] | outcome [2] | Potency [3] | outcome [4] | Potency [5] | Potency [6]

O=C(O)c1ccc2c(c1)nc(C(=O)NC1CCN(C3CC3)CC1)n2Cc1cc(-c2ccc(Cl)s2)on1
inactive: activity change, negative = cytotoxicity [3] -8.48% [at 31.6 µM] | activity change, negative = cytotoxicity [4] -0.892% [at 15.8 µM] | activity change, negative = cytotoxic [5] -0.224% [at 15.8 µM] | cytotoxicity [6] -5.57% [at 15.8 µM]

CO[C@@H]1[C@@H](O[C@@H]2O[C@H](C)[C@@H](O[C@H]3C[C@@](C)(O)[C@@H](O)[C@H](C)O3)[C@H](N(C)C)[C@H]2O)[C@@H](CC=O)C[C@@H](C)[C@@H](O[C@@H]2CC[C@H](N(C)C)[C@@H](C)O2)/C=C/C=C/C[C@@H](C)OC(=O)C[C@H]1OC(C)=O
inactive: Potency [1] | Potency [7] | Potency [3] | outcome [4] | Potency [5] | Potency [6]

SCCOCCOCCS
inactive: Potency [1] | Potency [3] | outcome [4] | Potency [5] | Potency [6]

C[C@]12CCC(=O)C=C1[C@@H]1C[C@@H]1[C@H]1[C@@H]3[C@@H]4C[C@@H]4[C@@]4(CCC(=O)O4)[C@@]3(C)CC[C@@H]12
inactive: Potency [1] | Potency [7] | outcome [2] | activity change, positive = activation [8] -43.4% [at 42.5 µM] | outcome [4] | Potency [6]
active: Potency [9] 26.6 µM

CC(C)(O)C(=O)O
inactive: Potency [1] | Potency [7] | outcome [2] | Potency [3] | outcome [4] | Potency [5] | Potency [6]

CS(C)=O
inactive: Potency [1] | Potency [7] | outcome [2] | Potency [3] | outcome [4] | Potency [6]

Nc1ccccc1Nc1ccccc1
inactive: Potency [1] | outcome [2] | outcome [4] | Potency [6]

O=C1c2ccccc2C(=O)C1c1ccc2cc(S(=O)(=O)O)cc(S(=O)(=O)O)c2n1
active: activity change, positive = activation [8] 54.8%
inactive: Potency [3] | Potency [9] | outcome [4] | Potency [5] | Potency [6]

Clc1cc(Cl)c2c(c1)N=C1CCCCCN1C2
inactive: Potency [1] | Potency [7] | outcome [2] | Potency [9] | activity change, positive = activation [8] 2.85% [at 42.5 µM] | outcome [4] | Potency [6]
